# Measured values published in PubChem BioAssay AID1527 (The Scripps Research Institute Molecular Screening Center, 2009).
# The campaign covered roughly 290,000 compounds. About 2,600 (0.9%) were called active.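 How the source made its calls: active means inhibition above the mean of all tested compounds plus 3 SD, cutoff set per screening run (cut at about 7.5% in these data); inactive means the rest.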 The list comes from a sample in which actives are over-represented; it also holds similar structures and randomly drawn compounds.
# Test system: VIM-2 metallo-beta-lactamase (Pseudomonas aeruginosa)
# Experiment: VIM-2 metallo-beta-lactamase inhibitors, primary screen, biochemical, epi-absorbance readout, Pseudomonas aeruginosa enzyme (AID 1527);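 further: red hydrolysis product quenches plate fluorescence so inhibitors raise well fluorescence; 0% = enzyme with DMSO and 100% = DMSO without enzyme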
# Details: purified VIM-2, nitrocefin hydrolysis, epi-absorbance fluorescence; at 5.6 µM; active compounds read high
row,SMILES,inhibition
1,COc1ccc(S(=O)(=O)N2CCN(C)CC2)c(C)c1,1.39% (inactive)
2,Nc1nnc2c(C(F)(F)F)nc3ccccc3n12,14.8% (active)
3,CCOC(=O)N1CCN(S(=O)(=O)N2CCCC(C(=O)NCCCN3CCC(C)CC3)C2)CC1 (configuration not stated),-0.26% (inactive)
4,COCCCNC(=O)[C@H]1N2C(=O)c3ccccc3C2SC1(C)C (some centres not stated),0.11% (inactive)
5,COc1ccc(C(CNC(=O)COc2ccccc2OC)N2CCCCC2)cc1 (configuration not stated),-0.07% (inactive)
6,CN(C)c1cc(-c2ccc(F)cc2)oc(=O)c1Cl,-0.81% (inactive)
7,COc1cccc(CNC(=O)Cn2c(=O)oc3cc(S(=O)(=O)N4CCCCC4)ccc32)c1,-0.65% (inactive)
8,CCCNC(=O)CCc1c(C)nc2c(c(C)nn2-c2ccccc2)c1C,-3.85% (inactive)
9,CC(C)(C)C(=O)CN1C2=NCCN2c2ccccc21,-3.12% (inactive)
10,CCc1cc(=O)oc2cc(C)cc(OCC(=O)N3CCC[C@@H]3C(=O)O)c12,14.5% (active)
11,CN(C)CCCN(C(=O)c1ccc(S(=O)(=O)N2CCCc3ccccc32)cc1)c1nc2ccc(F)cc2s1,-1.07% (inactive)
12,Cc1nc2sc(C(=O)c3ccccc3)c(N)c2c2c1CCCC2,2.15% (inactive)
13,CN(C(=O)c1cccc([N+](=O)[O-])c1)c1ccccc1C(=O)NCc1ccccc1,-1.36% (inactive)
14,CCc1ccc(/C=C2\SC(N3CCOCC3)=NC2=O)cc1,-0.98% (inactive)
15,Cc1cnc(C(=O)OCc2c(C)cc(C(C)(C)C)cc2C)cn1,0.21% (inactive)
16,CS(=O)(=O)N1CCCC(C(=O)Nc2ccccc2C(F)(F)F)C1 (configuration not stated),-0.2% (inactive)
17,S=c1[nH]nc(COc2ccccc2)n1-c1ccccc1,-1.69% (inactive)
18,CC(NC(=O)C1CCCN(S(=O)(=O)c2ccc(-n3cnnn3)cc2)C1)c1ccc(F)cc1 (configuration not stated),1.19% (inactive)
19,CCC(=C/c1sc2ccc3ccccc3c2[n+]1C)/C=C1\Sc2ccc3ccccc3c2N1C,18.2% (active)
20,Cc1cc2c(cc1C)N(Cc1ccccc1)C1=NCCCN12,8.88% (active)
21,COc1cc(/C=C2/SC(=S)N(Cc3ccccc3)C2=O)cc(OC)c1O,7.8% (active)
22,CNC(=O)c1cccc2nc3ccccc3nc12,12.2% (active)
23,N=c1oc2ccccc2cc1C(=O)NCc1ccccc1,-0.7% (inactive)
24,CC(Nc1nc(N2CCCC2)nc2ccccc12)c1ccccc1 (configuration not stated),10.3% (active)
25,CCn1c(C(O)c2cc(OC)ccc2OC)nc2ccccc21 (configuration not stated),-0.51% (inactive)

row,SMILES,inhibition
1,CC(C)n1c(COc2ccccc2)nc2ccccc21,-2.15% (inactive)
2,CCN1CCN(c2ccc(NC(=O)c3cnccn3)cc2)CC1,11.1% (active)
3,CCCN(CCC)CCNC(=O)c1cc2c(C)nc3ccccc3c2o1,10.2% (active)
4,Cc1cccc(NC(=O)C2CCCN(C(=O)NCc3ccccc3)C2)c1C (configuration not stated),0.69% (inactive)
5,CCOCCCNc1nc(-c2ccccc2)nc2ccccc12,1.44% (inactive)
6,Cc1c(C)c2c(OCC(=O)N[C@@H](C(=O)O)c3ccccc3)cc3c(c2oc1=O)CCC(C)(C)O3,10.8% (active)
7,Cc1cc(Nc2ccc(N3CCOCC3)cc2)c2cccc(C)c2n1,2.18% (inactive)
8,COCCCn1c(SCC(=O)NC2CCCC2)nnc1-c1ccccc1,-3.05% (inactive)
9,O=C(CCl)NNc1nc(-c2ccccc2)c2cc(Cl)ccc2n1,-3.67% (inactive)
10,COc1ccccc1OCCCC(=O)Nc1ccc2c(c1)OCCO2,-2.36% (inactive)
11,O=C(COc1ccc2c3c(c(=O)oc2c1)CCCC3)NCC(O)c1ccccc1 (configuration not stated),6.2% (inactive)
12,CN(Cc1ccco1)S(=O)(=O)c1nnc(NC(=O)c2ccccc2)s1,-2.48% (inactive)
13,CCC(C(=O)NC1CCCCC1)N(C(=O)c1snc(C(N)=O)c1N)c1ccc(OC)cc1OC (configuration not stated),-1.99% (inactive)
14,Cc1c(OC(C)C(=O)N[C@@H](Cc2ccccc2)C(=O)O)ccc2c3c(c(=O)oc12)CCCC3 (some centres not stated),6.52% (inactive)
15,CCN(CC)CCOc1ccc2c(c1)C(=NNC(=O)c1ccccn1)c1cc(OCCN(CC)CC)ccc1-2,29.9% (active)
16,CC(=O)c1ccc(Cc2ncc(C(F)(F)F)cc2Cl)s1,-0.62% (inactive)
17,O=C(NCCOc1ccccc1F)Nc1ccc(Br)cc1,-1.38% (inactive)
18,COc1ccc(N2CCN(C(=O)c3ccccc3NC(=O)C3=C(C)OCCS3)CC2)cc1,-0.86% (inactive)
19,CCOC(=O)N1CCN(C(=O)C2CCN(S(=O)(=O)c3cc(Cl)ccc3OCC)CC2)CC1,-1.98% (inactive)
20,O=c1c2ccccc2oc2nc3n(c(=O)c12)CCCS3,8.39% (active)
21,O=c1oc2c(CN3CCCCC3)c(O)ccc2c2c1CCCCC2,-1.98% (inactive)
22,CC(C(=O)NC1CCCCC1)N1C(=O)c2cccc3cccc1c23 (configuration not stated),0.01% (inactive)
23,CN(CC(=O)NCc1ccncc1)S(=O)(=O)c1ccc(Br)cc1,-1.28% (inactive)
24,c1ccc(Nc2nc(N3CCOCC3)c3ccccc3n2)cc1,-0.89% (inactive)
25,Cc1cc(NCc2ccco2)n2c(nc3ccccc32)c1C#N,23.1% (active)

row,SMILES,inhibition
1,CN1CCC(OC(=O)COc2ccc(Cl)cc2Cl)CC1,4.57% (inactive)
2,COc1ccc(-c2nn(C)c(=O)c3ccccc23)cc1NC(=O)COc1ccccc1,3.19% (inactive)
3,CC(=O)Oc1ccc(-c2nc3c(C)cccc3c(=O)o2)cc1,-0.68% (inactive)
4,COc1ccc(CCNc2nc3ccc(C)cc3n3cnnc23)cc1OC,0.51% (inactive)
5,Cc1cccc(CS(=O)(=O)c2ncc(Cl)c(C(=O)Nc3ccc(F)cc3)n2)c1,-3.25% (inactive)
6,O=C(CSc1ccc(-c2ccco2)nn1)Nc1cccc(F)c1,-1.64% (inactive)
7,COc1ccc(-n2c(-c3ccc(OC)c(OC)c3)n[nH]c2=S)cc1,9.11% (active)
8,CCNC(=O)c1c(O)c2cccc3c2n(c1=O)CC3,1.77% (inactive)
9,COc1cc(/C=N/NC(=O)Cc2ccccc2)cc(OC)c1OC,-1.77% (inactive)
10,Cc1cc(N/N=C\c2ccc(Br)cc2)nc(-n2nc(C)cc2C)n1,-1.15% (inactive)
11,O=c1[nH]c(-c2ccccc2)c(-c2ccccc2)[nH]1,13.9% (active)
12,O=C(Nc1ccc(S(=O)(=O)N2CCCCC2)cc1)c1cnccn1,-1.24% (inactive)
13,CCn1cc(CN2CCC(C(=O)Nc3cccc(-c4cccc(Cl)c4)c3)CC2)c(C)n1,-1.75% (inactive)
14,O=C(COc1ccc2c3c(c(=O)oc2c1)CCC3)NC1CCCCC1,-1.01% (inactive)
15,O=C(CCCN1C(=O)c2cccc3cccc(c23)C1=O)N1CCN(Cc2ccc3c(c2)OCO3)CC1,4.6% (inactive)
16,CCCn1c(SCC(=O)c2ccc3c(c2)OCCO3)nnc1C(C)C,9.77% (active)
17,COc1ccc(/C=N/N(C)C2=NS(=O)(=O)c3ccccc32)cc1OC,18.5% (active)
18,Cc1sc2ncn(CC(=O)NCCCC(=O)NCc3ccc(F)cc3)c(=O)c2c1C,0.04% (inactive)
19,NS(=O)(=O)c1ccc(N=Nc2c(O)[nH]c3ccc(Br)cc23)cc1,-2.22% (inactive)
20,Cn1c(=O)cc(OCCCC(=O)N2CCN(c3ccccn3)CC2)c2ccccc21,-0.05% (inactive)
21,Cc1ccc2[nH]c(=O)c(CC(=O)O)c(-c3ccccc3)c2c1,-3.01% (inactive)
22,Cc1ccc(C2CCN(C(=S)Nc3cccc(Cl)c3)C2)cc1 (configuration not stated),-1.21% (inactive)
23,O=C(NNC(=S)NCCCN1CCOCC1)c1ccncc1,6.22% (inactive)
24,Cc1c(C)c2c(OCC(=O)NCCCO)cc3c(c2oc1=O)CCC(C)(C)O3,1.34% (inactive)
25,Cc1cccn2cc(-c3cccc(S(=O)(=O)N4CCCCC4)c3)nc12,-0.51% (inactive)

row,SMILES,inhibition
1,Cn1c(-c2sc3cc(C(F)(F)F)cnc3c2-c2ccccc2)n[nH]c1=S,-7.11% (inactive)
2,CCCc1cc(=O)oc2cc(OCC(=O)Nc3ccc(CN4CCOCC4)cc3)c(Cl)cc12,0.28% (inactive)
3,Cc1ccc(N(CC(=O)NCC2CCCO2)C(=O)CNS(=O)(=O)c2ccc(Cl)cc2)cc1 (configuration not stated),-3.97% (inactive)
4,CC(=O)c1ccc(-c2ccc(Cn3c(C)nc4cc(N)c(C)nc43)cc2)cc1,21.7% (active)
5,Cc1ccc(NC(=O)C2CC2c2ccccc2)cc1 (configuration not stated),-1.58% (inactive)
6,Cc1ccccc1N1CCN(CCCOc2ccc3c(C)cc(=O)oc3c2)CC1,-0.43% (inactive)
7,CSc1cccc(NC(=O)CN2C(=O)COc3ccc(S(=O)(=O)N4CCOCC4)cc32)c1,-1.26% (inactive)
8,CN1CCN(c2ccc(NC(=O)c3ccc4c(c3)[nH]c(=O)n4Cc3ccc(F)cc3)cc2)CC1,17.6% (active)
9,Cc1ccc(NS(=O)(=O)c2cn(C)c(=O)n(C)c2=O)c(C)c1,-0.4% (inactive)
10,O=C(NCCCN1CCOCC1)c1ccccc1NS(=O)(=O)c1ccc(Br)cc1,-2.82% (inactive)
11,CCC(NC(=O)c1cc(COc2ccc(F)c(F)c2)on1)c1ccncc1 (configuration not stated),1.14% (inactive)
12,COc1ccccc1CNC(=O)C1CCN(C(=O)[C@@H]2Cc3ccccc3CN2)CC1,-1% (inactive)
13,Cc1ccc(CN(N=Nc2nonc2N)c2nonc2N)c(C)c1,-1.22% (inactive)
14,CCn1c(SCC(=O)Nc2ccc3c(c2)OCCO3)nnc1C(C)C,-1.97% (inactive)
15,CCOc1ccc(C)cc1S(=O)(=O)NC1CCCCCC1,-2.78% (inactive)
16,CN1CCN(c2nc(Nc3ccc(O)cc3)nc3ccccc23)CC1,12.2% (active)
17,CC(NS(=O)(=O)c1ccccc1)c1n[nH]c(=S)n1-c1ccccc1 (configuration not stated),14.9% (active)
18,COc1ccccc1NC(=O)CCN1CCN(c2ccc(Cl)cc2)CC1,0.08% (inactive)
19,CCc1cc(=O)oc2c(C)c(OCC(=O)NCCN3CCOCC3)ccc12,6.89% (inactive)
20,Cc1nnc(SCC(=O)Nc2cccc(N)c2)n1-c1ccccc1,-2.64% (inactive)
21,COc1ccccc1NC(=O)c1cc(N2C(=O)C3C4CCC(C4)C3C2=O)ccc1Cl (configuration not stated),-0.65% (inactive)
22,COc1ccc(CNc2ccc3c(c2)CCC3)cc1OC,-1.76% (inactive)
